Results from PMC5540273 (PLoS ONE, 2017).

Key:
Conditions in all cases: concentration: 1 μM, replicates: in singlicate; n = 1
MLK1 = tested on: T1, MLK1
T1 construct: gene MAP3K9

MLK2 = tested on: MLK2
MLK3 = tested on: MLK3
MRCKA = tested on: MRCKA
MRCKB = tested on: T2, MRCKB
T2 construct: gene CDC42BPB

MST1R = tested on: MST1R
MST1 = tested on: T3, MST1
T3 construct: gene STK4

MST2 = tested on: T4, MST2
T4 construct: gene STK3

MST3 = tested on: T5, MST3
T5 construct: gene STK24

MST4 = tested on: MST4
MTOR = tested on: MTOR
MUSK = tested on: MUSK
MYLK2 = tested on: MYLK2
MYLK4 = tested on: MYLK4
MYLK = tested on: MYLK
MYO3A = tested on: MYO3A
MYO3B = tested on: MYO3B
NDR1 = tested on: T6, NDR1
T6 construct: gene STK38

NDR2 = tested on: NDR2
NEK10 = tested on: NEK10
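Note: KINOMEscan kinase panel screen.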

SMILES | %Inh (MLK1) [%] | %Inh (MLK2) [%] | %Inh (MLK3) [%] | %Inh (MRCKA) [%] | %Inh (MRCKB) [%] | %Inh (MST1R) [%] | %Inh (MST1) [%] | %Inh (MST2) [%] | %Inh (MST3) [%] | %Inh (MST4) [%] | %Inh (MTOR) [%] | %Inh (MUSK) [%] | %Inh (MYLK2) [%] | %Inh (MYLK4) [%] | %Inh (MYLK) [%] | %Inh (MYO3A) [%] | %Inh (MYO3B) [%] | %Inh (NDR1) [%] | %Inh (NDR2) [%] | %Inh (NEK10) [%]
Cl.Cl.NCC(NCc1ccc(-c2ccnc3[nH]ccc23)s1)c1ccccc1 (stereo not shown) [GSK1321565] | 0 | 0 | 7 | 23 | 64 | 12 | 0 | 48 | 0 | 0 | 43 | 13 | 5 | 99.8 | 59 | 34 | 0 | 53 | 31 | 27
COC(=O)Nc1nc2ccc(Oc3ccc(NC(=O)Nc4cc(C(F)(F)F)ccc4F)cc3)cc2n1C.Cl [GW692089] | 0 | 0 | 19 | 0 | 0 | 14 | 0 | 0 | 3 | 0 | 28 | 98.5 | 36 | 0 | 0 | 17 | 0 | 24 | 45 | 1
COc1cccc(NC(=O)NC2CCN(c3ccnc(Nc4cc(OC)c(OC)c(OC)c4)n3)C2)c1 (stereo not shown) [GSK1379763] | 48 | 0 | 38 | 11 | 60 | 31 | 0 | 3 | 0 | 0 | 7 | 5 | 0 | 0 | 17 | 12 | 0 | 0 | 0 | 15
Cc1ccc(C(=O)N2CC[C@@H](O)C2)cc1-n1c(C)cc(OCc2ccc(F)cc2F)c(Br)c1=O | 0 | 5 | 0 | 0 | 0 | 3 | 0 | 5 | 5 | 0 | 45 | 9 | 0 | 0 | 0 | 0 | 0 | 26 | 0 | 0
COc1ccc(CNC(=O)NC2CCN(c3ccnc(Nc4ccc(F)cc4)n3)CC2)cc1 [GSK1379788] | 0 | 0 | 0 | 19 | 0 | 35 | 3 | 0 | 0 | 0 | 18 | 0 | 0 | 5 | 5 | 40 | 0 | 7 | 16 | 3
O=C(Nc1cccc(-c2nn3ncccc3c2-c2ccnc(Nc3ccccc3)n2)c1)c1c(F)cccc1F [GSK198271] | 0 | 0 | 11 | 69 | 88 | 15 | 47 | 100 | 12 | 0 | 10 | 4 | 0 | 0 | 7 | 6 | 30 | 11 | 0 | 0
O=C(Nc1cccc(-c2nn3ccccc3c2-c2ccnc(Nc3cccc(F)c3)n2)c1)c1c(F)ccc(F)c1Cl [GSK357952] | 0 | 31 | 39 | 9 | 1 | 50 | 25 | 0 | 4 | 0 | 0 | 11 | 10 | 0 | 5 | 0 | 0 | 41 | 0 | 44
c1ccc(Oc2ccc(Nc3ccnc4cc(-c5ccc(CNCCN6CCOCC6)o5)ccc34)cc2)nc1 [GW567145] | 0 | 0 | 0 | 0 | 0 | 16 | 0 | 0 | 11 | 0 | 23 | 1 | 0 | 0 | 0 | 24 | 0 | 16 | 40 | 0
COc1ccc(Nc2nccc(N3CCC(NC(=O)Nc4cccc(OC)c4)C3)n2)cc1 (stereo not shown) [GSK1379742] | 0 | 0 | 25 | 11 | 0 | 9 | 0 | 31 | 0 | 0 | 10 | 8 | 14 | 0 | 2 | 0 | 0 | 0 | 0 | 0
COc1ccc(-c2coc3ccc(-c4nnc(SCc5ccc(OC)c(C(F)(F)F)c5)o4)cc23)cc1 | 14 | 0 | 0 | 0 | 0 | 0 | 32 | 11 | 17 | 0 | 0 | 1 | 0 | 0 | 15 | 8 | 36 | 20 | 0 | 0
O=C(Nc1n[nH]c2cc(-c3ccoc3)ccc12)C1CC1 [SB-738481] | 0 | 0 | 6 | 1 | 0 | 0 | 0 | 25 | 0 | 0 | 0 | 0 | 89 | 19 | 29 | 0 | 0 | 6 | 0 | 0
Nc1ncc(-c2ccc3nccc(-c4ccncc4)c3c2)cc1S(=O)(=O)N1CCOCC1 [GSK1627798] | 6 | 0 | 0 | 0 | 0 | 11 | 7 | 0 | 4 | 0 | 99.3 | 0 | 0 | 0 | 20 | 0 | 0 | 6 | 0 | 16
COc1ccc(Nc2nccc(NCCNC(=O)c3cc4ccccc4s3)n2)cc1 [GSK1379896] | 0 | 0 | 14 | 21 | 6 | 40 | 0 | 24 | 0 | 0 | 0 | 8 | 0 | 6 | 18 | 5 | 0 | 9 | 0 | 0
Cc1ccc(F)c(C(=O)Nc2cccc(-c3nn4ccccc4c3-c3ccnc(Nc4cccc(F)c4)n3)c2)c1F [GSK361061] | 14 | 42 | 31 | 22 | 24 | 34 | 34 | 0 | 2 | 15 | 13 | 22 | 17 | 0 | 33 | 10 | 0 | 15 | 0 | 11
Clc1ccc(-c2nn3ncccc3c2-c2ccnc(Nc3ccc4c(c3)OCCO4)n2)cc1 [GW829116] | 0 | 16 | 0 | 34 | 0 | 0 | 0 | 9 | 0 | 0 | 0 | 0 | 0 | 0 | 0 | 7 | 1 | 34 | 8 | 0
O=C(Nc1ccccc1F)NC1CCN(c2ccnc(Nc3ccc(F)cc3)n2)CC1 [GSK1379800] | 0 | 0 | 0 | 35 | 0 | 33 | 1 | 2 | 0 | 5 | 17 | 3 | 16 | 10 | 8 | 37 | 0 | 7 | 0 | 5
Cl.c1ccc(-c2ccc3c(Nc4ccc5[nH]ncc5c4)ccnc3c2)nc1 [GW440137] | 0 | 27 | 11 | 9 | 0 | 43 | 0 | 28 | 0 | 3 | 7 | 7 | 5 | 11 | 26 | 36 | 0 | 8 | 10 | 1
CCc1ccc(-c2ccc3c(c2)-c2c(cnn2C)S(=O)(=O)N3C)cc1 | 7 | 0 | 0 | 0 | 0 | 31 | 0 | 0 | 0 | 0 | 0 | 14 | 0 | 1 | 0 | 16 | 25 | 0 | 0 | 9
NCCCC(NC(=O)c1cc(Br)c(-c2ccnc3[nH]ccc23)s1)c1ccccc1.O=C(O)C(F)(F)F.O=C(O)C(F)(F)F (stereo not shown) [GSK1287544] | 0 | 15 | 0 | 63 | 98.8 | 17 | 0 | 0 | 0 | 11 | 3 | 8 | 30 | 99.6 | 23 | 0 | 0 | 95.7 | 86 | 20
CC(=O)N1CCN(c2ccc(Nc3nccc(-c4sc(C(C)C)nc4-c4cccc(NS(=O)(=O)c5cccc(Cl)c5)c4)n3)cn2)CC1 [GSK1660437] | 33 | 33 | 46 | 0 | 0 | 15 | 4 | 0 | 6 | 1 | 3 | 14 | 0 | 0 | 7 | 12 | 49 | 14 | 0 | 0
